# Source: the supplement of paper PMC6555819
# Key:
# Test in all cases: PBM binding z-score (relative to random genomic background probes); higher = stronger binding; sequences stand for … in GC…GCGATTGACAGCGTAGAATGAAGG
# [1] = system: FXR:RXRa (NR concentration 270 nM, RXRa partner concentration 90 nM)
# Outline: (§1)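 The probes on custom Agilent 4×180K protein-binding microarrays were double-stranded, with 34-nt variable regions bearing direct-repeat seeds, single-nucleotide variants, half-site ablations and random human genomic background sequences. Incubation lasted 1 h with ligand-free nuclear receptor dimers in PBS pH 7.4, 2% milk, 0.02% Triton X-100, 1 mM DTT, 0.2 mg/mL BSA and 0.4 mg/ml salmon testes DNA. Antibodies against each partner (one per run) detected bound dimers, and fluorescence scans were regression-normalized. Binding z-scores take the random background probes as reference.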
# [2] = system: LXRa:RXRa (NR concentration 270 nM, RXRa partner concentration 90 nM)
# Outline: as §1
# [3] = system: LXRa homodimer (NR concentration 270 nM)
# Outline: as §1
# [4] = system: LXRb:RXRa (NR concentration 270 nM, RXRa partner concentration 90 nM)
# Outline: as §1
# [5] = system: LXRb homodimer (NR concentration 270 nM)
# Outline: as §1
# [6] = system: PPARa:RXRa (NR concentration 270 nM, RXRa partner concentration 90 nM)
# Outline: as §1
# [7] = system: PPARg:RXRa (NR concentration 180 nM, RXRa partner concentration 90 nM)
# Outline: as §1
# [8] = system: PPARg:RXRa 270nM:90nM, anti-RXR (NR concentration 270 nM, RXRa partner concentration 90 nM)
# Outline: as §1
# [9] = system: PPARg:RXRa 30nM:10nM, anti-RXR (NR concentration 30 nM, RXRa partner concentration 10 nM)
# Outline: as §1
# [10] = system: PPARg:RXRa 90nM:30nM, anti-RXR (NR concentration 90 nM, RXRa partner concentration 30 nM)
# Outline: as §1
# [11] = system: PPARg:RXRa DBDmut IVT, anti-RXR (DBD mutation: RXRa K156A/R161A, NR concentration 270 nM, RXRa partner concentration 90 nM)
# Outline: as §1
# [12] = system: PPARg:RXRa IVT, anti-PPARg (NR concentration 270 nM, RXRa partner concentration 90 nM)
# Outline: as §1
# [13] = system: PPARg DBDmut:RXRa IVT, anti-PPARg (DBD mutation: PPARg1 K132A/R137A, NR concentration 270 nM, RXRa partner concentration 90 nM)
# Outline: as §1
# [14] = system: PPARg DBDmut IVT, anti-PPARg (DBD mutation: PPARg1 K132A/R137A, NR concentration 270 nM)
# Outline: as §1
# [15] = system: PPARg homodimer (NR concentration 180 nM)
# Outline: as §1
# [16] = system: PXR:RXRa (NR concentration 270 nM, RXRa partner concentration 90 nM)
# Outline: as §1
# [17] = system: PXR homodimer (NR concentration 270 nM)
# Outline: as §1
# [18] = system: RARa:RXR (NR concentration 270 nM, RXRa partner concentration 90 nM)
# Outline: as §1
# [19] = system: RARa homodimer (NR concentration 270 nM)
# Outline: as §1
# [20] = system: RARb:RXRa (NR concentration 270 nM, RXRa partner concentration 90 nM)
# Outline: as §1
Sequence,PBM binding z-score [1],PBM binding z-score [2],PBM binding z-score [3],PBM binding z-score [4],PBM binding z-score [5],PBM binding z-score [6],PBM binding z-score [7],PBM binding z-score [8],PBM binding z-score [9],PBM binding z-score [10],PBM binding z-score [11],PBM binding z-score [12],PBM binding z-score [13],PBM binding z-score [14],PBM binding z-score [15],PBM binding z-score [16],PBM binding z-score [17],PBM binding z-score [18],PBM binding z-score [19],PBM binding z-score [20]
GCGACTGGGGCGTCAGCAGGTTACCATAACTTAA,-0.381,-0.378,-0.324,0.262,-1.19,0.425,0.0029,-0.411,-0.842,-0.965,0.993,0.504,-1.26,-0.889,-0.668,-0.181,-0.71,0.206,-1.15,0.327
AGAATGAGGTTTAGATCAGGGAAACAGAATACAT,0.0195,-0.0666,-0.0558,-0.395,-0.223,-0.306,0.649,0.00462,0.223,0.354,-0.558,-0.176,0.757,0.896,-0.0172,-0.27,-0.0808,-0.0668,0.721,-0.105
TAGCCTATGTCATTGGGCCAGTATAGTACGCATC,-0.278,-0.41,-0.519,-0.0433,-0.648,0.0352,0.577,0.178,0.0263,0.065,0.158,0.381,0.11,0.249,-0.0273,-0.188,-0.118,-0.0244,-0.0402,0.0995
CGTCAAAGTTCAACTACGGTAACGTAAAGCACGC,6.73,6.61,4.35,4.24,2.11,5.17,4.85,5.54,2.32,4.26,0.132,1.78,0.517,0.931,3.69,5.14,3.79,4.38,2.22,5.2
ACTATTAGTTGAGACGAGCGCAACCGATAGGTTG,-0.41,-0.534,-0.214,-0.638,-0.159,-0.642,0.477,-0.52,-0.422,-0.414,-0.504,-0.34,0.343,0.844,-0.155,-0.542,0.00515,-0.474,-0.207,-0.278
CCTTACGGGTCACTCCAGGTTATACCATCGGAGT,4.89,7.62,2.1,5.35,0.431,4.44,3.61,3.66,1.11,2.42,2.28,3.61,0.661,-0.4,1.69,5,0.455,3.74,0.133,3.68
CCGACTGGGGCAGAAAGATTACCATACCATCCGG,-0.557,-0.807,-0.423,-0.639,-1,-0.291,0.958,-0.112,-0.469,-0.456,1.53,0.903,-0.59,-1.13,-0.627,-0.737,-0.227,-0.36,-0.0256,0.0416
ACAGACAGGTGATGAAGGTTACTCAGGCTATCAT,0.29,0.278,0.0459,0.276,-0.288,0.714,0.777,0.381,0.107,0.0691,0.431,0.604,0.785,-0.154,0.281,0.38,0.162,0.715,0.502,0.957
ACAGACAAGTGATGAAGGTAACTCAGGCTATCAT,-0.375,-0.259,-0.503,-0.446,-0.469,-0.37,0.531,-0.282,-0.0857,-0.2,-0.565,-0.0204,0.0249,-0.152,-0.0362,-0.39,-0.0518,-0.0214,0.43,-0.307
TCTAGTTGGTCAAAGGTCACACACTCGAAATGCG,6.09,5.91,4,5.53,1.76,6.56,11.6,10,10.4,12.2,3.69,6.56,2.18,2.02,6.43,6.12,1.83,7.45,3.65,5.09
CCTAGCAGGCCAATCTGGGTCAGTCAAGGCTTGA,0.816,0.419,-0.663,0.0551,-1.41,1.97,0.228,0.88,-0.729,0.114,3.27,3.61,-0.788,-1.02,-0.0146,0.0599,-0.751,0.0549,-0.68,1.28
CTCGAAAGGTCGGTTGAGGCGAGTATACGGATAA,1.49,1.17,-0.238,0.925,-0.22,2.11,0.256,0.752,-0.191,0.269,-0.316,0.197,0.246,-0.285,0.331,1.17,-0.214,2,-0.443,2.66
TCTTGTAGATCTGCAGGTTAAGAAAGCTGGCCAA,0.0261,0.396,-0.113,0.457,-0.445,0.515,-0.788,1.01,2.56,1.89,1.64,-0.0995,-0.0196,-0.962,-0.597,0.206,-0.0786,0.383,-0.894,0.204
GAGACAGGGTCAAGGCCAGAGTACGCGTATTGAT,6.57,3.62,-0.408,3.43,-0.789,5.24,4.71,4.73,1.4,3.22,1.79,2.9,0.251,-0.239,2,3.78,-0.543,4.4,0.471,4.2
